From PubChem BioAssay (Tox21)
Unmarked numbers belong to inactive results. Results filed as inconclusive are left out. Entries that show only a call come without a potency. Calls of active or inactive are those of the source. Unless noted, calls come from the whole dose curve; as a rule, active = well fitted curve in the direction sought with a large enough effect in the repeat runs; inconclusive = weak or mixed curves; inactive = no such curve, though single readings can be large; an effect the other way counts as inactive or inconclusive.

Tests used:
[1] = qHTS assay to identify small molecule agonists of the progesterone receptor (PR) signaling pathway - cell viability counter screen (AID 1346799; calls by dose curve; note: nearly all actives have a fitted effect of over 45% in size; note: potency is the fitted concentration of half-maximal effect)
Procedure, shortened: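 Viability was scored by ATP luminescence (CellTiter-Glo, 30 min, room temperature) in the same wells used for the reporter readout, after 16 hr compound exposure of PR-UAS-bla HEK293T cells.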

[2] = qHTS assay to identify small molecule antagonists of the TGF-beta/Smad signaling pathway - cell viability counter screen (AID 1346824); note: nearly all actives have a fitted effect of over 50% in size
Procedure, shortened: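 Cytotoxicity counter-screen run in the same wells as the beta-lactamase Smad reporter read: CellTiter-Glo luminescence after 30 min at room temperature. HEK 293T SBE-bla cells had 5 hr compound exposure at 37 C with TGF-beta1 (0.25 ng/mL stock).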

[3] = qHTS assay to identify small molecule agonists of the TGF-beta/Smad signaling pathway - cell viability counter screen (AID 1346829); note: top concentration of the series differs between compounds; nearly all actives have a fitted effect of over 45% in size
Procedure, shortened: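 After overnight seating at 37 C and 5% CO2, reporter cells got compounds for 5 hr and FRET substrate for 2 hr; cell viability then came from CellTiter-Glo luminescence.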

[4] = qHTS assay to identify small molecule agonists of the TGF-beta/Smad signaling pathway (AID 1346859; active = well fitted activation curve with a large enough effect in the signal ratio in the repeat runs, not every such curve was filed as active; the % refers to the signal ratio; note: series mostly up to about 77 µM)
Procedure, shortened: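 Dual-wavelength fluorescence (460/530 nm emission) quantified beta-lactamase expression under the Smad binding element in HEK 293T cells following 5 hr compound treatment at 37 C.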

[5] = Human pregnane X receptor (PXR) small molecule agonists, qHTS cell viability counter screen (AID 1346977); note: nearly all actives have a fitted effect of over 50% in size; note: potency is the fitted concentration of half-maximal effect
Procedure, shortened: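 HepG2 cells stably carrying the PXR-Luc reporter are cultured with 5% charcoal-stripped FBS and treated with compounds for 24hr. CellTiter-Fluor is added at 23hr and fluorescence is read after 1hr.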

[6] = Caspase-3/7 induction in HepG2 cells by small molecules, qHTS assay (AID 1346978); note: nearly all actives have a fitted effect of over 15% in size; note: potency is the fitted concentration of half-maximal effect
Procedure, shortened: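 Caspase-3/7 induction was measured by Caspase-Glo 3/7 luminescence (30 min, room temperature) after a 17 hr compound exposure of wild-type HepG2 cells seeded at 2,000 per well and pre-incubated 5 hr.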

[7] = Caspase-3/7 induction in CHO-K1 cells by small molecules, qHTS assay (AID 1346980); note: nearly all actives have a fitted effect of over 15% in size
Procedure, shortened: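 Luminescent Caspase-Glo 3/7 read (30min, room temperature) quantified apoptosis induction. Cells were wild-type CHO-K1, treated with compound for 17hr at 37 C and 5% CO2.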

[8] = Caspase-3/7 induction in HepG2 cells by small molecules, qHTS cell viability counter screen (AID 1346981); note: nearly all actives have a fitted effect of over 30% in size; note: potency is the fitted concentration of half-maximal effect
Procedure, shortened: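 Wild-type HepG2 cells (2,000/well) were allowed to settle for 5 hr at 37 C, 5% CO2, then dosed with compounds in DMSO by pin transfer. After 16 hr at 37 C, CellTiter-Fluor was added and fluorescence read 1 hr later.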

[9] = biological target: Nuclear receptor subfamily 1 group I member 2 (Homo sapiens) (UniProt O75469); test: Human pregnane X receptor (PXR) small molecule agonists, qHTS assay (AID 1346982); note: nearly all actives have a fitted effect of over 35% in size; note: potency is the fitted concentration of half-maximal effect
Procedure, shortened: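 PXR-Luc HepG2 cells (CYP3A4 promoter-driven luciferase) were seeded in medium with 5% charcoal-stripped FBS, left 5 hr at 37 C, then exposed to compounds in DMSO for 24 hr. Luminescence was read after ONE-Glo addition.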

[10] = biological target: Cytochrome P450 2D6 (Homo sapiens) (UniProt P10635); test: Cytochrome P450 Family 2 Subfamily D Member 6 (CYP2D6) small molecule antagonists: luciferase reporter qHTS assay (AID 1671196); note: nearly all actives have a fitted effect of over 50% in size; note: potency is the fitted concentration of half-maximal effect
Procedure, shortened: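 CYP2D6 enzyme–substrate mix was held with compound for 10 min at room temperature, then NADPH regeneration solution was added and the reaction ran 1 h at room temperature. Luciferin product was detected by luminescence after 20 min with detection reagent.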

[11] = biological target: Cytochrome P450 2C19 (Homo sapiens) (UniProt P33261); test: Cytochrome P450 Family 2 Subfamily C Member 19 (CYP2C19) small molecule antagonists: luciferase reporter qHTS assay (AID 1671197); note: nearly all actives have a fitted effect of over 65% in size; note: potency is the fitted concentration of half-maximal effect
Procedure, shortened: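 Inhibition of CYP2C19 was scored from loss of luminescence in a P450-Glo proluciferin substrate assay, NADPH-started and run 1 h at 37C, with ketoconazole as positive control.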

[12] = biological target: Cytochrome P450 1A2 (Homo sapiens) (UniProt P05177); test: Cytochrome P450 Family 1 Subfamily A Member 2 (CYP1A2) small molecule antagonists: luciferase reporter qHTS assay (AID 1671199); note: nearly all actives have a fitted effect of over 50% in size; note: potency is the fitted concentration of half-maximal effect
Procedure, shortened: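 Human CYP1A2 activity measured with a P450-Glo proluciferin substrate; compounds in DMSO preincubated 10 min at room temperature with enzyme-substrate mix, then NADPH regeneration system added for 1 h. Luciferin detection reagent, 20 min, luminescence read.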

[13] = biological target: Voltage-gated inwardly rectifying potassium channel KCNH2 (Homo sapiens) (UniProt Q12809); test: Human Ether-a-go-go-Related Gene (hERG) channel small molecule antagonists: fluorescence cell-based qHTS assay (AID 1671200)
Procedure, shortened: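 First, 1000 cells per well are seeded and cultured overnight at 37 C. Next, FluxOR II dye is loaded for 1 h at room temperature, protected from light. After 10 more minutes, stimulus is added and fluorescence is read.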

[14] = biological target: Thyrotropin-releasing hormone receptor (Homo sapiens) (UniProt P34981); test: qHTS assay to identify small molecule antagonists of the thyrotropin-releasing hormone receptor (TRHR) signaling pathway (AID 1346877; active = well fitted inhibition curve with a large enough effect in the repeat runs, not every such curve was filed as active; note: series mostly up to about 51 µM)
Procedure, shortened: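 TRHR-expressing HEK293 cells were seeded, cultured 18 h at 37 °C, then loaded with calcium dye for 2 h. Compounds were pre-incubated 5 min at room temperature before 1 nM TRH (final) was added, and kinetic fluorescence was recorded for 3 min.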

[15] = biological target: Thyrotropin-releasing hormone receptor (Homo sapiens) (UniProt P34981); test: qHTS assay to identify small molecule agonists of the thyrotropin-releasing hormone receptor (TRHR) signaling pathway (AID 1346891; calls by dose curve; note: series mostly up to about 58 µM)
Procedure, shortened: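 Kinetic fluorescence (3 min, 1 s intervals) reported intracellular calcium after compound transfer onto TRHR-Hek293 cells pre-loaded with dye for 2 h at 37 °C.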

[16] = Caspase-3/7 induction in CHO-K1 cells by small molecules, qHTS cell viability counter screen (AID 1346979); note: nearly all actives have a fitted effect of over 35% in size; note: potency is the fitted concentration of half-maximal effect
Procedure, shortened: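 Seeding: 1,500 CHO-K1 cells/well. Rest: 5hr, 37C. Treatment: compounds in DMSO, 16hr. Read: CellTiter-Fluor, 1hr, fluorescence.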

[17] = biological target: Nuclear receptor subfamily 1 group I member 2 (Homo sapiens) (UniProt O75469); test: CYP3A4 induction through human pregnane X receptor (PXR) by small molecules, qHTS assay (AID 1346984); note: nearly all actives have a fitted effect of over 40% in size
Procedure, shortened: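 DPX-2 cells (HepG2 co-transfected with PXR and CYP3A4 promoter-luciferase) treated with compounds 24 h at 37C; luciferin-IPA CYP3A4 substrate 3uM final added for 3 h, then One-Glo; luminescence read. qHTS format.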

[18] = biological target: Nuclear receptor subfamily 1 group I member 2 (Homo sapiens) (UniProt O75469); test: Human pregnane X receptor (PXR) activation by small molecules, qHTS assay (AID 1346985); note: nearly all actives have a fitted effect of over 40% in size
Procedure, shortened: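 DPX-2 cells (HepG2 co-transfected with a PXR response element and a CYP3A4-promoter luciferase construct) were seeded at 2,000 per well, rested 5 hr at 37C, then exposed to DMSO-dissolved compounds for 24 hr. Activation was read as luciferase luminescence.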

[19] = biological target: Cytochrome P450 2C9 (Homo sapiens) (UniProt P11712); test: Cytochrome P450 Family 2 Subfamily C Member 9 (CYP2C9) small molecule antagonists: luciferase reporter qHTS assay (AID 1671198); note: nearly all actives have a fitted effect of over 50% in size; note: potency is the fitted concentration of half-maximal effect
Procedure, shortened: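 Enzyme-substrate mix preincubated with compound 10 min at room temperature; reaction started with NADPH regeneration solution, 1 h 37C. Luminescent luciferin product read after 20 min detection reagent.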

[20] = biological target: Nuclear receptor subfamily 1 group I member 2 (Rattus norvegicus) (UniProt Q9R1A7); test: Rat pregnane X receptor (rPXR) activation by small molecules, qHTS assay (AID 1346983); settings: rPXR luciferase reporter cells, One-Glo luminescence, 24 h; max activation: active compounds read high; note: nearly all actives have a fitted effect of over 20% in size
Procedure, shortened: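 Luminescent readout (One-Glo luciferase, 30 min room temperature) followed 24 hr compound treatment at 37 C of rPXR cells plated 2,000 per well and preincubated 5hr; qHTS format with compounds delivered in DMSO.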

Chain of Cytochrome P450 2C19 (Homo sapiens) (P33261 whole entry, looked up): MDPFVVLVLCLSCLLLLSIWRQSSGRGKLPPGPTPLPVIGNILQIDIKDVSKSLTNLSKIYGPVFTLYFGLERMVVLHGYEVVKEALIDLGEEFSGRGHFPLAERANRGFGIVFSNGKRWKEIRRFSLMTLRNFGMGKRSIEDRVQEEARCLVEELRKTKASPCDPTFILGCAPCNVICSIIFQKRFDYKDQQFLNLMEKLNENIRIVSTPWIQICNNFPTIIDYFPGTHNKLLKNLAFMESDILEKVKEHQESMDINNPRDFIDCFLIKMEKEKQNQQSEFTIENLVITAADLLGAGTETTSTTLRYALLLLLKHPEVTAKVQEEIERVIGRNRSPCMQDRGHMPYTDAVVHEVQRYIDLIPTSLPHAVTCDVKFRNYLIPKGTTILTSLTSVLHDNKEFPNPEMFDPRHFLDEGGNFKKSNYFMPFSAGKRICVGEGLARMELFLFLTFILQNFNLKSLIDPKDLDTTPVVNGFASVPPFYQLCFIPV
Chain of Cytochrome P450 2C9 (Homo sapiens) (P11712 whole entry, looked up): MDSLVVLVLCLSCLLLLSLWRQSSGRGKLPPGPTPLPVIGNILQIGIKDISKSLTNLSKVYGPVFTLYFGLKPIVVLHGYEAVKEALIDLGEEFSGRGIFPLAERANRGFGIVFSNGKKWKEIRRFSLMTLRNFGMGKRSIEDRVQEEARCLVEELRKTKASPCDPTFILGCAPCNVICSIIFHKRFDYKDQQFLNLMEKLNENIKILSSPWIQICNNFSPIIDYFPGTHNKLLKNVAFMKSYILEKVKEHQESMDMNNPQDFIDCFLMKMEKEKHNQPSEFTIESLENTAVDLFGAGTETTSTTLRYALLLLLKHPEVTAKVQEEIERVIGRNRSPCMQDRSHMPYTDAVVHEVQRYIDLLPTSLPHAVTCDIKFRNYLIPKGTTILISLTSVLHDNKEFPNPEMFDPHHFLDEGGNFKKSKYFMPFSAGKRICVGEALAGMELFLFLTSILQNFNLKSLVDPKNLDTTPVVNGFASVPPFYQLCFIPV
Chain of Cytochrome P450 2D6 (Homo sapiens) (P10635 whole entry, looked up): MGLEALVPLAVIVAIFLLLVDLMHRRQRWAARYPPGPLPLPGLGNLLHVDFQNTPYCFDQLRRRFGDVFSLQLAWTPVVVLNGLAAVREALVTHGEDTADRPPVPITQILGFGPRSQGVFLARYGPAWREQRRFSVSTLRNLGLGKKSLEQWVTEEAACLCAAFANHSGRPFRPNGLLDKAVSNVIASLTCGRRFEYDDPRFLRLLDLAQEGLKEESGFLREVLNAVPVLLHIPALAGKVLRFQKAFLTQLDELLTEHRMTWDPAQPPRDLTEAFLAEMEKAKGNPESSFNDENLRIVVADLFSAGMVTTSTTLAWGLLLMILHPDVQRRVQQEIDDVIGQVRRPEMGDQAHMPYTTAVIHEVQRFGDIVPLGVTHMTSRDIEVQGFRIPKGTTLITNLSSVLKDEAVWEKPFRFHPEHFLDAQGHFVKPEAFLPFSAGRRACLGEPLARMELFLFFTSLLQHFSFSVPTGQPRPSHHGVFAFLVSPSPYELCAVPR
Chain of Nuclear receptor subfamily 1 group I member 2 (Homo sapiens) (O75469 whole entry, looked up): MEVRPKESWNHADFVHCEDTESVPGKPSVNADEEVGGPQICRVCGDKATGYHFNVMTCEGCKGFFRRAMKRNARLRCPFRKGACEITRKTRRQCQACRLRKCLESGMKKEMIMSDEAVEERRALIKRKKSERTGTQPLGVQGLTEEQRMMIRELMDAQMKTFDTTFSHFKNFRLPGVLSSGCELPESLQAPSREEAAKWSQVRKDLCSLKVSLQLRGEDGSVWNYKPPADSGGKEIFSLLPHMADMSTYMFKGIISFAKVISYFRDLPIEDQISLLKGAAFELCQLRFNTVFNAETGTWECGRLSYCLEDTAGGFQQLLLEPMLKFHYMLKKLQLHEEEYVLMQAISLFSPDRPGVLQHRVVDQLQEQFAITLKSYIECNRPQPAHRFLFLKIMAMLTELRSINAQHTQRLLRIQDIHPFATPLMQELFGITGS
Chain of Voltage-gated inwardly rectifying potassium channel KCNH2 (Homo sapiens) (Q12809 whole entry, looked up): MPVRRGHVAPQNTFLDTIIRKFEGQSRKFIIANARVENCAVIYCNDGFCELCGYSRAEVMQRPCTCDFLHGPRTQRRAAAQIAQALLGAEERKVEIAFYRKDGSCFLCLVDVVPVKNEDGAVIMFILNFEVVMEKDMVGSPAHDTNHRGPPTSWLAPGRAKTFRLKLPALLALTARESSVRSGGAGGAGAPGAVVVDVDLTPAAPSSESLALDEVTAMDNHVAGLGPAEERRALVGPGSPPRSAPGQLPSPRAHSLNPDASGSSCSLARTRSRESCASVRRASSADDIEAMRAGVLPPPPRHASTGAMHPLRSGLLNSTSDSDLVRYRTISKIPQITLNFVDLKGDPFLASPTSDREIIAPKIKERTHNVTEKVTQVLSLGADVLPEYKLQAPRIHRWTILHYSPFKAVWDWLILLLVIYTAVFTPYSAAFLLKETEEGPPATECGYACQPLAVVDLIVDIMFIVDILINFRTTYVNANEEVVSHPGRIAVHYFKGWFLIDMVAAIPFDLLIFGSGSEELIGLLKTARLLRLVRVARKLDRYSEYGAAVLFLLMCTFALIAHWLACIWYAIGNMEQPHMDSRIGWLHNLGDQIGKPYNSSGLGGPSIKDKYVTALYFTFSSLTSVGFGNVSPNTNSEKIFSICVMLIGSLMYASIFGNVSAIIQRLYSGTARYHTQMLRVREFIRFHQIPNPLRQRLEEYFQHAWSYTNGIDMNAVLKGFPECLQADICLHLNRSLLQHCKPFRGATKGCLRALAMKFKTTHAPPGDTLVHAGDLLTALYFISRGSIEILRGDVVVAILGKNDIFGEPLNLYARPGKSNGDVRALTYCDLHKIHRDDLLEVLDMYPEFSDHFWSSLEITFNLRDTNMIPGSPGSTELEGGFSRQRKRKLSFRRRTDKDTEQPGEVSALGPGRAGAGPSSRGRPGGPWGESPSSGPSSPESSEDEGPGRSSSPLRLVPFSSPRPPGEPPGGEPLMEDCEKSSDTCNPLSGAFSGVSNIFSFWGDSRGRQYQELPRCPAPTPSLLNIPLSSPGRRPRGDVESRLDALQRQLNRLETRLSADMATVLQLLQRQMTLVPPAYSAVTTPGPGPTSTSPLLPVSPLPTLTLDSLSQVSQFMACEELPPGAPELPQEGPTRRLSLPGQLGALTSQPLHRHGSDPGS
Chain of Cytochrome P450 1A2 (Homo sapiens) (P05177 whole entry, looked up): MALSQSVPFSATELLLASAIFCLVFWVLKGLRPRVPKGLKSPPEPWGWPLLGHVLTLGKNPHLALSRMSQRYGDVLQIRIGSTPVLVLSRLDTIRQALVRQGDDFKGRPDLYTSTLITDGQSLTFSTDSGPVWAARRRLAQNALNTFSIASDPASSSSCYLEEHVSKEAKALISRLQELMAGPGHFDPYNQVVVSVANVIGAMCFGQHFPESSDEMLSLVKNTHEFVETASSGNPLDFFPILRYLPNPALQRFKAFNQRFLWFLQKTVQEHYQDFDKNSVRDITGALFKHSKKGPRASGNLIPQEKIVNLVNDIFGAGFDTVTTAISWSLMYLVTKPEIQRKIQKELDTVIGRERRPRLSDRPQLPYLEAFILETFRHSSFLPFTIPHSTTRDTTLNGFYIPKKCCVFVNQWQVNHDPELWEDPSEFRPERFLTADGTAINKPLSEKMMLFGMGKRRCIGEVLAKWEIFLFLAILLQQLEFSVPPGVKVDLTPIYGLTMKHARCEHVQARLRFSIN
Chain of Thyrotropin-releasing hormone receptor (Homo sapiens) (P34981 whole entry, looked up): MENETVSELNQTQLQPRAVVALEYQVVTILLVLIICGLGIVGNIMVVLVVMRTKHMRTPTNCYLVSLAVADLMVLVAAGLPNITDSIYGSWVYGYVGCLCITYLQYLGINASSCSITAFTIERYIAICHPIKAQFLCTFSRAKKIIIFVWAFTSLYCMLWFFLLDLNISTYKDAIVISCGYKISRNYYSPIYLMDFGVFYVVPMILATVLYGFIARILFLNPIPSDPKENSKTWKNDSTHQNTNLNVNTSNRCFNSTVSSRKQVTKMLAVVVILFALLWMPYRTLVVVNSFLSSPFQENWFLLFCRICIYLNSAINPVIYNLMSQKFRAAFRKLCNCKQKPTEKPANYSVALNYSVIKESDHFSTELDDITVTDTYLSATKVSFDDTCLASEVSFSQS
Chain of Nuclear receptor subfamily 1 group I member 2 (Rattus norvegicus) (Q9R1A7 whole entry, looked up): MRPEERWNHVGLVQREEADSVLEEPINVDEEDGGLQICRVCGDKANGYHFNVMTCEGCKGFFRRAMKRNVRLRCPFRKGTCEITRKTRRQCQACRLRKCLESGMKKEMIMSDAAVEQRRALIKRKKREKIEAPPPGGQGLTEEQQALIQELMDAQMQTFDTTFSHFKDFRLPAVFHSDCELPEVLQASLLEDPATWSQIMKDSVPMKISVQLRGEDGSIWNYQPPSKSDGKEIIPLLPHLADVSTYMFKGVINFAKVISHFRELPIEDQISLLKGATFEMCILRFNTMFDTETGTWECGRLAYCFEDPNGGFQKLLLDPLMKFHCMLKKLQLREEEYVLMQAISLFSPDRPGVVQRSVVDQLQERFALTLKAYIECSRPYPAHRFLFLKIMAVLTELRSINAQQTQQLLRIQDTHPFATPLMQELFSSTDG

Compound | Potency [1] | Potency [2] | Potency [3] | outcome [4] | Potency [5] | Potency [6] | Potency [7] | Potency [8] | Potency [9] | Potency [10] | Potency [11] | Potency [12] | Potency [13] | Potency [14] | Potency [15] | Potency [16] | Potency [17] | Potency [18] | Potency [19] | max activation [20] [%]
C1CCSC1 | inactive | inactive | inactive | inactive | inactive | inactive | inactive | inactive | inactive | inactive | inactive | inactive | inactive |  |  |  |  |  |  | 
CC(=O)[C@]1(O)Cc2c(O)c3c(c(O)c2[C@@H](O[C@H]2C[C@H](N)[C@H](O)[C@H](C)O2)C1)C(=O)c1ccccc1C3=O | 1.33 µM (active) | inactive |  | inactive | 2.66 µM (active) | 2.11 µM (active) |  | 11.9 µM (active) | inactive |  |  |  | inactive | inactive | inactive | 11.9 µM (active) | inactive | inactive |  | 
CCN(CC)c1ccc(C=O)c(O)c1 | inactive | inactive | inactive | inactive | inactive | inactive | inactive | inactive | 61.1 µM (active) | inactive |  | 17.8 µM (active) | inactive |  |  |  |  |  | inactive | 
CSc1ccc(O)cc1C | inactive | inactive |  | inactive |  | inactive | inactive | inactive |  | inactive |  | 63.3 µM (active) | inactive |  |  |  |  |  |  | 
CO[Si](OC)(c1ccccc1)c1ccccc1 | inactive | inactive |  | inactive | inactive | inactive | inactive | inactive | 34.4 µM (active) | inactive | 10 µM (active) | inactive | inactive | inactive | inactive |  |  |  | 20 µM (active) | 
C=COCCCC | inactive | inactive | inactive | inactive | inactive | inactive | inactive | inactive | inactive | inactive | inactive | inactive | inactive |  |  |  |  |  | inactive | 
Clc1ccc2c(Cl)ccnc2c1 | inactive | inactive |  | inactive | inactive | inactive | inactive | inactive | inactive | inactive | inactive | 5.64 µM (active) | inactive |  |  |  |  |  |  | 
CC(CC(C)(C)C)CC(C)(C)CC(C)(C)C (stereo not drawn) | inactive | inactive |  | inactive | inactive | inactive | inactive | inactive | inactive | inactive | inactive | inactive | inactive | inactive | inactive | inactive |  |  | inactive | 
CN(C/C=C/c1ccccc1)Cc1cccc2ccccc12 | inactive | inactive |  | inactive | inactive | inactive | inactive | inactive | inactive | 0.977 µM (active) | 3.89 µM (active) | 12.9 µM (active) |  | inactive | inactive |  |  | inactive |  | -2.12
O=C1CCCCCCCCCCCCCC1 | inactive | inactive |  | inactive | inactive | inactive | inactive | inactive | inactive | inactive | inactive | inactive |  | inactive | inactive | inactive |  |  | inactive | 
NC(=O)C1CO1 (stereo not drawn) | inactive | inactive |  | inactive | inactive | inactive | inactive | inactive | inactive | inactive | inactive | inactive | inactive | inactive | inactive | inactive |  |  |  | 
Clc1cccc(Cl)n1 | inactive | inactive | inactive | inactive | inactive | inactive | inactive | inactive | inactive | inactive | inactive | inactive | inactive |  |  |  |  |  | inactive | 
CCCCC/C=C\C=C\C(=O)OCC | inactive | inactive |  | inactive |  |  | inactive | inactive | 63.7 µM (active) | 46.7 µM (active) | 23.4 µM (active) | 37.1 µM (active) |  | inactive | inactive | 63.7 µM (active) |  |  |  | 
Cc1ccc2sc3cccc(C)c3c2c1 | inactive | inactive |  | inactive | inactive | inactive | inactive | inactive | inactive |  | inactive | 2.52 µM (active) |  | inactive | inactive | inactive |  |  | inactive | 
c1ccc2c(c1)-c1ccc3ccc4cccc5cc-2c1c3c45 | inactive | inactive | inactive |  | inactive | inactive | inactive |  | inactive | inactive | inactive | 0.219 µM (active) | inactive | inactive | inactive |  |  |  |  | 
